A number with no mark means an inactive call. Where a call stands in place of a potency, no number is given. The source made the active and inactive calls. Calls follow the shape of the dose curve; as a rule, active = well fitted curve in the direction sought with a large enough effect in the repeat runs; inconclusive = weak or mixed curves; inactive = flat fitted curve, though single readings scatter.
Assay: qHTS assay to test for compound auto fluorescence at 460 nm (blue) in HEK293 cell free culture (AID 720681)
Conditions: cell-free medium, autofluorescence 405/460 nm (blue); series mostly up to 91.3 µM
From the text: U.S. Tox21 Program National Center for Advancing Translational Sciences [NCATS] NIH Chemical Genomics Center [NCGC] U.S. Environmental Protection Agency [EPA] National Institutes of Environmental Health Sciences [NIEHS] National Toxicology Program [NTP] U.S. Food and Drug Administration [FDA] Tox21 Assay Overview: Compound auto fluorescence often interferes with screening of the compound library against various biological targets and signaling pathways. Some of these compounds may have fluorophoric properties. Such properties may interfere with the assay outputs resulting in false positives and/or negatives. To decrease such complications and ensure the compound activities are relevant in terms of biological response, the Tox21 10K compound library was screened for auto fluorescence. From the fluorophores used as reporter signals in our screening assays, the auto fluorescence equivalencies of compounds against three fluorophores have been evaluated: Triamterene, Fluorescein and Rose Bengal sodium for blue, green and red fluorescence, respectively. The fluorescence intensities were measured using Excitation/Emission wavelengths at 405/460nm, 485/535nm and 540/590nm for blue, green and red labels, respectively. This assay includes the blue fluorescence data.
Tox21 Assay Protocol Summary: 5 uL of culture medium (DMEM containing 10% FBS) per well was dispensed into black wall/clear bottom 1536-well plates using a Multidrop Combi Dispenser (ThermoFisher Scientific, Waltham, MA). After 23 nL compound or DMSO vehicle was transferred into assay plate by a pintool work station (Kalypsys, San Diego, CA), fluorescence intensities in the assay plates were measured by an Envision (PerkinElmer, Shelton, CT) plate reader using three labels for measuring blue, green and red fluorescence at […] 460, 535 and 590nm respectively.

Row | SMILES | Potency | fluorescence, % of fluorescent control
1 | Cc1ccccc1Br | inactive | –
2 | O=C(O)c1ccccc1-c1ccc(C(F)(F)F)cc1 | inactive | –
3 | COCc1ccc(COC)cc1 | inactive | –
4 | NC(=O)c1c(Cl)cccc1Cl | inactive | –
5 | Cn1cnc2c(=O)[nH]c(N)nc21 | inactive | –
6 | CC(C)CCOC(=O)CC(C)C | inactive | –
7 | OC/C=C/c1ccccc1 | inactive | –
8 | CC12CCC(CC1=O)C2(C)C (stereo not given) | inactive | –
9 | CCCCC1CCCCC(=O)O1 (stereo not given) | inactive | –
10 | O=C(O)c1ccccc1S | inactive | –
11 | CC(C)[N+](C)(C)CC(O)COc1cccc2ccccc12 (stereo not given) | inactive | –
12 | CCN1CCCC(OC(=O)C(c2ccccc2)c2ccccc2)C1 (stereo not given) | – | 0.0253% [at 18.6 µM]
13 | CC(=O)NC(Cc1ccccc1)C(=O)O (stereo not given) | inactive | –
14 | C#CC(O)CCCCC (stereo not given) | inactive | –
15 | O=C(O)c1ccc[n+]([O-])c1 | inactive | –
16 | CSc1nc(NC2CC2)nc(NC(C)(C)C)n1 | inactive | –
17 | Fc1ccccc1-c1ccccc1 | inactive | –
18 | COC(=O)CCCCCCCCC(=O)OC | inactive | –
19 | CC(C)CCCCCCN | inactive | –
20 | CCN1CCN(c2cc3c(cc2F)c(=O)c(C(=O)O)cn3C2CC2)CC1 | inactive | –

Row | SMILES | Potency | fluorescence, % of fluorescent control
21 | C=CCn1c(=O)n([C@@H]2O[C@H](CO)[C@@H](O)[C@H]2O)c2nc(N)[nH]c(=O)c21 | inactive | –
22 | CCOC(=O)Cn1c(=O)sc2cccc(Cl)c21 | inactive | –
23 | CC(C)COC(=O)c1ccccc1O | inactive | –
24 | O=C1C(CCS(=O)c2ccccc2)C(=O)N(c2ccccc2)N1c1ccccc1 (stereo not given) | – | 0.0823% [at 18.6 µM]
25 | CCCC=O | inactive | –
26 | CCCOc1ccccc1-c1nc2n[nH]nc2c(=O)[nH]1 | inactive | –
27 | CO | inactive | –
28 | CCCCNc1ccccc1 | inactive | –
29 | O=C(O)/C=C/c1ccc(Cn2ccnc2)cc1 | – | 0.209% [at 18.6 µM]
30 | O=Cc1ccccc1[N+](=O)[O-] | inactive | –
31 | COc1cccc(Br)c1 | inactive | –
32 | NS(=O)(=O)c1cc2c(cc1C(F)(F)F)NC(Cc1ccccc1)NS2(=O)=O (stereo not given) | – | 0.419% [at 18.6 µM]
33 | O=C(O)Cc1cc(I)c(Oc2cc(I)c(O)c(I)c2)c(I)c1 | inactive | –
34 | CC1(C)SC(C)(C)SC(C)(C)S1 | inactive | –
35 | Nc1cc(N)cc(C(=O)O)c1 | inactive | –
36 | CCCC(C)CO (stereo not given) | inactive | –
37 | CCCCCCCCC=O | inactive | –
38 | COc1ccc(N=[N+]([O-])c2ccc(OC)cc2)cc1 | inactive | –
39 | C#CC(C)(O)CC(C)C (stereo not given) | inactive | –
40 | O=C(O)c1cccc(C(=O)O)n1 | inactive | –

Reference: PubChem BioAssay (Tox21)
